According to PubChem BioAssay AID1159580 (chemical genetic matrix, 2015):
Where “and” joins values, the source holds several entries; their conditions need not be identical. Equal values may be shown once. The whole screen tested about 5,500 compounds, of which about 2,000 (36%) were called active. Not shown: some 18% with an inconclusive outcome. Rule as the data show it: active = normalized growth mostly below about 0.91 (no sharp cut-off); inconclusive = no clear call, values can overlap the other calls; inactive = mostly above about 0.92. The list shows a part of the results.

Assay: chemical genetic growth profiling, strain panel (AID 1159580);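 also: tested at 20 µM; growth read once vehicle control cultures reached saturation at 30 °C; 1 = growth at the plate median or of vehicle wells; lower values mean less growth of the strain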
Settings: S. cerevisiae deletion strains, growth OD

Measured: normalized growth

CC[N+](C)(C)c1cccc(O)c1
inactive: locus YAL013W, strain DEP1, hits give low values 0.992 and 1.06 | locus YAL021C, strain ccr4, hits give low values 1.02 | locus YAL026C, strain drs2, hits give low values 0.993 | locus YAL030W, strain snc1, hits give low values 1.01 | locus YAL040C, strain CLN3, hits give low values 0.997 | locus YBL061C, strain skt5, hits give low values 1 | locus YBR009C, strain hhf1, hits give low values 0.964 | locus YBR021W, strain FUR4, hits give low values 0.996 | locus YBR023C, strain chs3, hits give low values 1.02 | locus YBR171W, strain sec66, hits give low values 1 | locus YBR229C, strain ROT2, hits give low values 0.983 | locus YBR231C, strain swc5, hits give low values 1.03 | locus YBR279W, strain paf1, hits give low values 1.01 | locus YCL011C, strain gbp2, hits give low values 1.02 | locus YCL016C, strain dcc1, hits give low values 1.02 | locus YCL029C, strain bik1, hits give low values 0.966 | locus YCL061C, strain MRC1 (second series), hits give low values 1 | locus YCL061C, strain MRC1, hits give low values 1.02 | locus YCL069W, strain vba3, hits give low values 1.01 | locus YCR088W, strain abp1, hits give low values 1.01 | locus YDL005C, strain med2, hits give low values 1.02 | locus YDL035C, strain GPR1, hits give low values 1.01 | locus YDL040C, strain nat1, hits give low values 1.01 | locus YDL074C, strain BRE1, hits give low values 0.984 | locus YDL101C, strain DUN1, hits give low values 0.979 | locus YDL134C, strain PPH21, hits give low values 0.984 | locus YDL185W, strain tfp1, hits give low values 0.972 | locus YDL192W, strain arf1, hits give low values 0.992 | locus YDR001C, strain nth1, hits give low values 1 | locus YDR069C, strain doa4, hits give low values 1.02 | locus YDR101C, strain arx1, hits give low values 0.966 | locus YDR137W, strain rgp1, hits give low values 1.04 | locus YDR150W, strain NUM1, hits give low values 0.996 and 1 | locus YDR159W, strain sac3, hits give low values 0.993 | locus YDR162C, strain NBP2, hits give low values 0.999 | locus YDR195W, strain ref2 1.01 | locus YDR297W, strain sur2, hits give low values 1.01 | locus YDR318W, strain mcm21, hits give low values 0.971 | locus YDR334W, strain swr1, hits give low values 1.01 | locus YDR335W, strain msn5, hits give low values 1.01 | locus YDR363W, strain ESC2, hits give low values 1.01 | locus YDR388W, hits give low values 0.978 | locus YDR392W, strain spt3, hits give low values 0.92 | locus YDR502C, strain sam2, hits give low values 0.975 | locus YEL003W, strain gim4, hits give low values 0.995 | locus YEL037C, strain rad23, hits give low values 0.999 | locus YEL061C, strain CIN8 (second series), hits give low values 1.01 | locus YEL061C, strain CIN8, hits give low values 0.994 | locus YER002W, strain NOP16, hits give low values 0.998 | locus YER015W, strain faa2, hits give low values 0.999 | locus YER016W, strain bim1, hits give low values 1.01 | locus YER110C, hits give low values 0.97 | locus YER111C, strain swi4, hits give low values 0.998 | locus YER155C, strain BEM2 (second series), hits give low values 1.02 | locus YER155C, strain BEM2, hits give low values 0.949 | locus YER167W, strain BCK2, hits give low values 0.995 | locus YFR010W, strain ubp6, hits give low values 1 | locus YGL078C, strain dbp3, hits give low values 0.982 | locus YGL086W, strain mad1, hits give low values 1 | locus YGL167C, strain pmr1, hits give low values 1.01 | locus YGL173C, strain kem1, hits give low values 1.02 | locus YGL227W, strain vid30, hits give low values 1.02 | locus YGL240W, strain doc1, hits give low values 1.03 | locus YGL248W, strain PDE1, hits give low values 0.997 | locus YGL253W, strain hxk2, hits give low values 1.02 | locus YGR078C, strain PAC10, hits give low values 0.995 and 0.986 | locus YGR135W, strain pre9, hits give low values 0.973 | locus YGR229C, strain SMI1, hits give low values 1.01 | locus YGR252W, strain gcn5, hits give low values 1.06 | locus YHR013C, strain ard1, hits give low values 1.06 | locus YHR027C, strain rpn1, hits give low values 1.01 | locus YHR030C, strain SLT2, hits give low values 0.988 and 1.01 | locus YHR079C, strain IRE1 (second series), hits give low values 0.982 | locus YHR079C, strain IRE1, hits give low values 0.99 | locus YHR094C, strain hxt1, hits give low values 0.976 | locus YHR129C, strain ARP1, hits give low values 0.987 | locus YHR142W, strain chs7, hits give low values 1 | locus YHR200W, strain rpn10, hits give low values 0.968 | locus YIL066C, strain RNR3, hits give low values 0.985 | locus YIL073C, strain SPO22, hits give low values 0.982 | locus YIL125W, strain kgd1, hits give low values 0.997 | locus YIR030C, strain dcg1, hits give low values 0.974 | locus YJL092W, strain hpr5, hits give low values 1.01 | locus YJL095W, strain BCK1 (second series), hits give low values 1.01 | locus YJL095W, strain BCK1, hits give low values 0.973 and 1.02 | locus YJL115W, strain asf1, hits give low values 1.01 | locus YJL129C, strain trk1, hits give low values 1.02 | locus YJL134W, strain LCB3, hits give low values 0.991 | locus YJL154C, strain vps35, hits give low values 1 | locus YJL164C, strain tpk1, hits give low values 0.996 | locus YJL166W, strain qcr8, hits give low values 1.04 | locus YJL168C, strain set2, hits give low values 0.979 | locus YJL187C, strain SWE1 (second series), hits give low values 0.977 | locus YJL187C, strain SWE1, hits give low values 1.01 | locus YJR043C, strain POL32, hits give low values 0.984 | locus YJR066W, strain TOR1, hits give low values 0.931
